Calls of active or inactive are those of the source.

Assay [1] relates to Plasmodium falciparum Sir2 (PF13_0152, Sir2A). Description: Plasmodium falciparum Sir2A binding compounds – biochemical, small-molecule microarray, 635 nm fluorescence, primary screen (AID 1098).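 Also: score merges spot fluorescence intensity with its signal-to-noise ratio.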 The following applies: fluorescence 635 nm, higher = more signal.
Assay [2] can be described thus: probe aDKK1 binding to arrayed compounds – biochemical, biotinylated probe, 635/667 nm fluorescence, primary screen (AID 1099).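 Also: score merges 667nm spot fluorescence with signal to noise across triplicate slides; reference of the scale not given here.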 The following applies: small-molecule microarray, higher = more signal.
A short description of assay [3]: probe aCHRDL2 binding to arrayed compounds – biochemical, biotinylated probe, 635/667 nm fluorescence, primary screen (AID 1100). Conditions: small-molecule microarray, higher = more signal.
Assay [4] is described as follows: change in splice reporter luminescence, either direction, cell-based, HEK293, spliceosome inhibition project, primary screen (AID 1101).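 Also: HEK293 cells carrying a splicing-competent luciferase reporter gene; test concentration not given here.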 The following applies: HEK293 splicing luciferase reporter, 24 h, higher = more signal, called active from +8 up or from −8 down.
Assay [5] addresses Fibroblast growth factor 10 (Homo sapiens) (UniProt O15520). Description: compounds binding fibroblast growth factor 10 – biochemical, small-molecule microarray, 635 nm fluorescence, primary screen (AID 1102). Conditions: FGF10 binding, fluorescence 635 nm, higher = more signal.
Assay [6] concerns glycogen synthase kinase-3 (GSK3A per assay name; protocol says GSK3B). The assay is described as follows: compounds binding glycogen synthase kinase-3 – biochemical, small-molecule microarray, 635 nm fluorescence, GSK3A, primary screen (AID 1103). Also: the record names both GSK3A and GSK3B. Conditions: fluorescence 635 nm, higher = more signal.
Assay [7] deals with Epidermal growth factor receptor (Homo sapiens) (UniProt P00533). The assay is described as follows: compounds binding epidermal growth factor receptor – biochemical, small-molecule microarray, 635 nm fluorescence, primary screen (AID 1104).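 Also: score merges 667 nm emission intensity with spot signal to noise over triplicate slides.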 Conditions: EGFR binding, higher = more signal.
Assay [8] has as its target Follistatin-related protein 3 (Homo sapiens) (UniProt O95633). The assay is described as follows: compounds binding follistatin-related protein 3 – biochemical, small-molecule microarray, 635 nm fluorescence, primary screen (AID 1105).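 Also: score merges emission near 667 nm and signal to noise per printed spot across three slides.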 The following applies: FSTL3 binding, higher = more signal.
Assay [9] concerns the target Dickkopf-related protein 1 (Homo sapiens) (UniProt O94907). Description: small molecules binding DKK1 protein – biochemical, small-molecule microarray, 635 nm fluorescence scan, primary screen (AID 1106).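 Also: score merges emission near 667 nm with signal to noise over three replicate slides.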 The following applies: higher = more signal.
Assay [10] deals with Inhibin beta A chain (activin A). The assay is described as follows: small molecules binding activin A – biochemical, small-molecule microarray, 635 nm fluorescence scan, primary screen (AID 1107).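 Also: mouse activin A protein probed at 4.33 µg/mL on printed slides; score merges bound-protein fluorescence near 667 nm with spot signal-to-noise.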 The following applies: INHBA, higher = more signal.

Sequence of Epidermal growth factor receptor (Homo sapiens) (P00533 whole entry, looked up): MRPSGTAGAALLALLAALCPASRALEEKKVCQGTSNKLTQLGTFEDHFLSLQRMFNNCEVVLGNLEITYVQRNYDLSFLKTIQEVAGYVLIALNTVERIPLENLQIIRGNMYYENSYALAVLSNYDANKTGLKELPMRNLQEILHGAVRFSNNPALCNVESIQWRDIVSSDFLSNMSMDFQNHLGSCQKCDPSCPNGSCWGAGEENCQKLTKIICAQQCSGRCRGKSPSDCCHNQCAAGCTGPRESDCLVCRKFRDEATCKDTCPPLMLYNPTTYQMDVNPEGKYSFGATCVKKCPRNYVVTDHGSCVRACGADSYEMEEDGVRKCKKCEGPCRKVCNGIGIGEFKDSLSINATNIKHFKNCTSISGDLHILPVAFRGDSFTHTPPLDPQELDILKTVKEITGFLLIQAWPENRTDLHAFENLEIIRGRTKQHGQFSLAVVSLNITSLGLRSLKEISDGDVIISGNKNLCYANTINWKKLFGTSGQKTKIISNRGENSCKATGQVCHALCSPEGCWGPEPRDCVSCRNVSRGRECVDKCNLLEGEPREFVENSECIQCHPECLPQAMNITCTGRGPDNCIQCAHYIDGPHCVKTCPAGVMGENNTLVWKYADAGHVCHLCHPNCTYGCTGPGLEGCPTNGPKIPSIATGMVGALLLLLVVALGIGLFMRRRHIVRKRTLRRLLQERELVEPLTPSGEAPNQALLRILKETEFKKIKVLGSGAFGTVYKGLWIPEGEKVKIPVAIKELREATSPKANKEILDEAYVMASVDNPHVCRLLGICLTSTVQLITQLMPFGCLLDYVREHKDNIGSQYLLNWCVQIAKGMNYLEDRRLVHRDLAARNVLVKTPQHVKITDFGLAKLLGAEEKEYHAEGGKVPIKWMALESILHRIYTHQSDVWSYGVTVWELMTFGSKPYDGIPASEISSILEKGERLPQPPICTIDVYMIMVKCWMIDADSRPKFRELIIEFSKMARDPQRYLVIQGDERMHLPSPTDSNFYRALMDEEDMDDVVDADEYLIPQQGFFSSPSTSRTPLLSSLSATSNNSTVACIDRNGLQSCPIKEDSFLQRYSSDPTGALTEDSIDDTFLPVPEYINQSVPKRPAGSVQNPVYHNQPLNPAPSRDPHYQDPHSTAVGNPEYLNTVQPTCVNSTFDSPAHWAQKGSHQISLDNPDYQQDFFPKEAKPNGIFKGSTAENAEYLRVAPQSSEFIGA
Sequence of Dickkopf-related protein 1 (Homo sapiens) (O94907 whole entry, looked up): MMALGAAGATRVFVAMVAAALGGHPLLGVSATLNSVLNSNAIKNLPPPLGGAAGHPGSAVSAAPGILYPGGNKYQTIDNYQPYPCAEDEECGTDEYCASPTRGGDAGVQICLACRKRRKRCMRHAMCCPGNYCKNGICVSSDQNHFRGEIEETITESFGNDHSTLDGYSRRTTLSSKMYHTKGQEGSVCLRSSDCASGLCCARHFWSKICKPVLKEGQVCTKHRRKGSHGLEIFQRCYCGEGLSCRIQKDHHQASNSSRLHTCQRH
Sequence of Follistatin-related protein 3 (Homo sapiens) (O95633 whole entry, looked up): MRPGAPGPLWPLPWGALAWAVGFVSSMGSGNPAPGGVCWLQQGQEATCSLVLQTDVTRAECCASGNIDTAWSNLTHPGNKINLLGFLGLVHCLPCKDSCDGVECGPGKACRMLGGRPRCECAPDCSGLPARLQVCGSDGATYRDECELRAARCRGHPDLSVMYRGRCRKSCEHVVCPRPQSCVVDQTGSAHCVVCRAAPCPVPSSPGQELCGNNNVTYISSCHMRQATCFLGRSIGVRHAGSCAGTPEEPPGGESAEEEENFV
Sequence of Fibroblast growth factor 10 (Homo sapiens) (O15520 whole entry, looked up): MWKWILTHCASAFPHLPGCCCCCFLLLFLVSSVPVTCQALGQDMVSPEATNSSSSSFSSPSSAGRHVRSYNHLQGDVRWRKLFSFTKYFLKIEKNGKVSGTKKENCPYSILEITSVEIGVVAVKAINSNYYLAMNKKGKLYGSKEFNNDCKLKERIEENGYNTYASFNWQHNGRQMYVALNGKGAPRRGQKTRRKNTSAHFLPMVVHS

Regarding `C=CCNC(=O)[C@@H]1[C@H]2C(=O)O[C@H](c3ccccc3)[C@H](c3ccccc3)N2[C@H](c2ccccc2OCCO)[C@@]12C(=O)Nc1ccc(C#CC3=CCCCC3)cc12`, the composite z-score in assay [1] is 0.71; in assay [2], -0.0328; in assay [3] it was 0.111; in [5], 1.22; in assay [6] it was 1.32; in assay [7], 0.478. Also, the composite z-score is 1.38 in assay [8], 0.479 in assay [9] and 0.982 in assay [10]. For the same compound, the z-score in assay [4] was -0.829 (inactive).
For the compound `CCOC(=O)C1=CCC(C(C)(C)C)N(S(=O)(=O)c2ccc(C)cc2)C1` (stereo not given), the composite z-score in assay [1] was 0.939; in assay [2], 0.368; in assay [3] it was 0.108; in assay [5] it was 1.48; in [6], 0.347; in assay [7] it was 1.15. In addition, the composite z-score worked out at 1.43 in assay [8], 1.44 in [9] and 0.136 in assay [10]. Also, the z-score in assay [4] is -0.0514 (inactive).
Consider `CC(C)CNC(=O)[C@@H]1c2ccccc2C(=O)N(Cc2cc(C(F)(F)F)cc(C(F)(F)F)c2)[C@H]1c1ccc(CO)cc1`, for which the composite z-score was -0.46 in [1]; 0.416 in assay [2]; 0.822 in assay [3]; -0.633 in assay [5]; -1.32 in assay [6]; -0.88 in [7]. In addition, the composite z-score was -0.736 in assay [8], -0.439 in [9] and -0.575 in assay [10]. For the same compound, the z-score in assay [4] is -0.827 (inactive).
`CC=CC(O)C1C=CC2C(=O)N(c3ccccc3)C(=O)C2N1Nc1ccc(C(C)C)cc1` (stereo not given): the composite z-score in [1] amounted to 0.534; in assay [2], 0.75; in [3], 0.973; in assay [5], 0.878; in assay [6], 1.24; in assay [7], 0.122. Besides, the composite z-score in [8] came out at 1.3; in assay [9] it was 0.14; in assay [10] it was 0.841. For the same compound, the z-score in [4] is -0.235 (inactive).
Turning to `C=C(CCCC)C(=O)CC[C@H](OC(=O)c1cccnc1)c1cccc(OCCO)c1`, the composite z-score in assay [1] is 0.681; in assay [2], -0.298; in [3], 0.165; in assay [5], 0.309; in assay [6] it was -0.208; in assay [7], -0.502. The composite z-score was -0.688 in assay [8], -0.219 in assay [9] and 1.29 in assay [10]. Besides, the z-score in assay [4] is 4.13 (inactive).
Consider `COCCCNC(=O)[C@@]1(CCC(=O)OC(C)(C)C)N=C(c2ccc(OCCCO)cc2)O[C@H]1c1ccccc1CN=[N+]=[N-]`, for which the composite z-score in assay [1] was found to be 1.62; in [2], 0.965; in [3], 1.08; in assay [5], 1.56; in [6], 1.13; in [7], 0.123. The composite z-score amounted to 0.932 in assay [8], 0.119 in [9] and 0.471 in [10]. For the same compound, the z-score in [4] is -0.228 (inactive).
As to `COc1c(C)cc(-c2cc3c(c(-c4ccc(Oc5ccccc5)cc4)n2)[Si](C(C)C)(C(C)C)OC3)cc1C`, the composite z-score in assay [1] is -0.486; in [2] it was 0.187; in assay [3], 0.0857; in [5], 0.0668; in assay [6] it was -0.278; in [7] it was 0.168. Moreover, the results for the composite z-score in assay [8], in [9] and in assay [10] were -0.069, 0.0431 and 0.51, respectively. In [4], the z-score was 0.391 (inactive).
For the compound `COC(=O)[C@@]1(Cc2ccc(OC)cc2)[C@H]2c3cc(C(=O)N(C)C)n(Cc4c(OC)[nH]cc(C)c4=O)c3C[C@H]2CN1C(=O)c1ccccc1`, the composite z-score in assay [1] was 1.04; in assay [2] it was 1.8; in [3], 0.628; in assay [5], 0.0004; in assay [6], -0.208; in assay [7] it was 0.197. Moreover, the composite z-score in assay [8] is 0.037; in assay [9], -0.41; in assay [10], 1.23. Besides, the z-score in assay [4] is -1.07 (inactive).
As for `C=C(COC)C(=O)CC[C@H](OC(C)=O)c1cccc(OCCO)c1`, the composite z-score in [1] is -0.443; in [2] it was -0.305; in assay [3], -0.0122; in assay [5] it was 1.06; in [6], 0.121; in [7], -0.92. In addition, the results for the composite z-score in assay [8], in assay [9] and in [10] were -0.249, -0.118 and 0.35, respectively. In addition, the z-score in [4] is -0.637 (inactive).
Consider `COC(=O)C1=CC(CCCO)=CC(C2CC2)N(Cc2sc3ccccc3c2Cl)C=C1C(=O)OC` (stereo not given), for which the composite z-score in assay [1] is 1.17; in [2], 0.589; in assay [3], 0.724; in [5], 1.02; in assay [6], 0.902; in [7], 0.0108. The composite z-score in assay [8] was 0.766; in assay [9], -0.0017; in assay [10] it was 1.06. Besides, the z-score in [4] is -0.8 (inactive).
Consider `Cc1cc(C)cc(N2C(=O)CS(=O)(=O)C2c2cccc([N+](=O)[O-])c2)c1` (stereo not given), for which the composite z-score in assay [1] amounted to 0.195; in assay [2], 0.734; in assay [3], 0.788; in assay [5], 0.612; in [6] it was 0.124; in assay [7] it was 0.518. Further, the values for the composite z-score in assay [8], in assay [9] and in [10] were 0.366, 0.122 and 0.826, respectively. In addition, in [4], the z-score is -0.352 (inactive).
For `CCCCCN1CC=CC23O[C@@H]4/C=C\CCC(C)OC(=O)C4[C@H]2C(=O)N(CCCCCO)[C@@H]3C1=O` (stereo not given in full), the composite z-score is 0.16 in assay [1]; -0.499 in assay [2]; -0.0779 in assay [3]; -0.57 in assay [5]; -0.77 in assay [6]; 0.361 in assay [7]. In addition, the composite z-score in assay [8] was -0.501; in [9] it was -1.07; in assay [10] it was -0.362. For the same compound, the z-score in assay [4] is -0.228 (inactive).
As to `O=C(CS)NCCCCCCNC(=O)[C@H]1C[C@H]2C(=O)N3CCC[C@H]3C(=O)N2[C@H]1c1cccc(OCCO)c1`, the composite z-score is 1.86 in [1]; -0.037 in [2]; -0.109 in assay [3]; 1.08 in [5]; 1.34 in [6]; 0.543 in [7]. For the same compound, the composite z-score in assay [8] amounted to 0.575; in [9], 0.904; in assay [10], 0.683. Also, the z-score in assay [4] is 0.5 (inactive).

The record behind these values is PubChem BioAssay.
